HSV augment: enhancers of HSV replication in host cells, fold increase, host cell viability | HSV replication augmentation in cells | maximum fold increase | 220,000 compounds, 0.005% hits | AID 1956, 2009; in the data active means maximum fold increase above about 1.5; inconclusive means no clear call, values can overlap the other calls; tested in PC3 cells
H9c2 TAG inh: inhibitors of triacylglycerol accumulation, primary screen, cell-based, uHTS, fluorescence, H9c2; inhibition, % at 12.5 µM; H9c2 cells, Nile Red lipid (TAG) fluorescence; cells loaded with 200 µM oleic acid; 230,000 compounds, 0.66% hits;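 active means pattern-corrected inhibition of lipid staining of at least 50% with the nuclear-stain viability signal not falling by more than 50%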;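 further: 0% = DMSO wells and 100% = triacsin C control wells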
GC-A act: GC-A stimulated cGMP production enhancers – HEK293 GC-A cells, cGMP TR-FRET, EC30 ANP, primary screen | Atrial natriuretic peptide receptor 1 (Homo sapiens), P16066 | 0% at EC30 ANP, 100% saturating ANP | activation, % at 10 µM | 370,000 compounds, 0.14% hits; in the data active means activation above about 40%
Bfl-1 A1 inh: caspase 3/7 activation in MEF A1-2A-BIM cells, primary screen, A1 inhibitor project, cell-based, luminescence, HTS; AID 2462, 2010; 330,000 compounds, 0.066% hits; caspase activation, % (concentration not given with the values); Caspase-Glo 3/7 luminescence, 3 h; percent of clofoctol response, vehicle zero;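 active means over half of replicate activation scores above 10%, or exactly half above 10 with the replicate mean above 10; inconclusive means replicate mean below 10 yet half the replicates above 10; inactive means over half of replicates below 10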
Efflux pump inh: inhibitors of Candida efflux pumps in yeast, primary screen, S. cerevisiae, Nile Red, multiplex; S. cerevisiae Candida pump triplex; inhibition, % at 10 µM; 330,000 compounds, 0.44% hits;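 active means plate passing quality check with inhibition over a set limit, or well fluorescence over plate mean plus 4 SD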;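 further: Nile Red retained in pooled yeast measured as flow cytometry median fluorescence; 0% = buffer negative control and 100% = Enniatin B positive control; higher means more Nile Red kept so more efflux inhibition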
GC-B act: human GC-B receptor activators, primary screen, HEK293 GC-B cells, cGMP TR-FRET, EC30 CNP; activation, % at 10 µM; 0% at EC30 CNP, 100% saturating CNP; 370,000 compounds, 0.11% hits; Atrial natriuretic peptide receptor 2 (Homo sapiens), P20594;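 active means activation at 10 µM reaching about 35% in either raw or pattern-adjusted values, limit read from the data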
Target sequence (P20594 whole entry, looked up): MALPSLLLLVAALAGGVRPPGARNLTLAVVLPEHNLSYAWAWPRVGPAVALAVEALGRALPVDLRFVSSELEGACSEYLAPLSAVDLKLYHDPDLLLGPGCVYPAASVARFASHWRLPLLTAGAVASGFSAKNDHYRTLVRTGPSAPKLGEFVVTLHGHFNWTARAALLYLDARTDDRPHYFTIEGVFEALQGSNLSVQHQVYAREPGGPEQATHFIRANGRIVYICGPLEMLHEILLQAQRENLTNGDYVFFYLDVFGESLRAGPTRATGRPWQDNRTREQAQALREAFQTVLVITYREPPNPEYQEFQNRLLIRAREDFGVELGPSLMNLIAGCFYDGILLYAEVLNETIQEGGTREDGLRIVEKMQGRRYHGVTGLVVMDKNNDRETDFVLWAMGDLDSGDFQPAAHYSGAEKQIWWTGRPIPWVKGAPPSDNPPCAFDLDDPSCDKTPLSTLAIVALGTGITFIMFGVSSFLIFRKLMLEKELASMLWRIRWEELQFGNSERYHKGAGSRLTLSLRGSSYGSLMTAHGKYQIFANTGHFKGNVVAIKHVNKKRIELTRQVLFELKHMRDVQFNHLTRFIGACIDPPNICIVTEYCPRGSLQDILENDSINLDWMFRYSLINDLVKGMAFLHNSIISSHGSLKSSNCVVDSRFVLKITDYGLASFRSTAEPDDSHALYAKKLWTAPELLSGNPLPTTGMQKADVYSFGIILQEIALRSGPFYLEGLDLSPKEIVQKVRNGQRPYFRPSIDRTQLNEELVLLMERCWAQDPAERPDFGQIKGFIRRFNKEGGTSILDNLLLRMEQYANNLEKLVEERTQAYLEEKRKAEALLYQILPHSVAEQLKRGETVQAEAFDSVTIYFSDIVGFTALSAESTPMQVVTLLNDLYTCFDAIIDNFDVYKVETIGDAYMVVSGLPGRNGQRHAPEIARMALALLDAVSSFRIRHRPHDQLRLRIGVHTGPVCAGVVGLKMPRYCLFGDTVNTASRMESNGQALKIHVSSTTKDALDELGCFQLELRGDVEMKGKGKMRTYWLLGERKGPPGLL
Yeast cmpd fluor: compound fluorescence in yeast efflux pump counter-screen; S. cerevisiae AD/pABC3, flow cytometry; AID 588517; shares compounds with Efflux pump inh; fluorescence ratio to DMSO, % at 10 µM; 1,700 compounds, 4% hits;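 active means fluorescence ratio to DMSO above its plate's cutoff, the plate mean ratio plus 5 SD, cut at about 210% in these data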;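 further: unstained yeast with no Nile Red so the signal is compound autofluorescence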
Mdr1 pump inh: inhibitors of Candida albicans Mdr1 efflux, confirmation, flow cytometry, singleplex, Cherry Pick1 set. inhibition, % at 10 µM. AID 588518, 2011. 1,700 compounds, 1% hits. S. cerevisiae AD/CaMDR1, Nile Red efflux. shares compounds with Efflux pump inh; in the data active means inhibition above about 26%;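 further: 0% = DMSO vehicle and 100% = reference inhibitor; higher means more Nile Red retained so more efflux inhibition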
CaCdr2 efflux inh: inhibitors of Candida albicans Cdr2 efflux pump, confirmation, S. cerevisiae AD/CaCDR2, flow cytometry, cherry pick 1, singleplex. 1,700 compounds, 4% hits. Nile Red retention. AID 588520, 2011. shares compounds with Efflux pump inh. Nile Red retention ratio vs DMSO, % at 10 µM; in the data active means Nile Red retention ratio vs DMSO above about 190%;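 further: higher ratio means more blocking of Cdr2 efflux of the dye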
Cdr1 pump inh: inhibitors of Candida albicans Cdr1 efflux pump, confirmation, S. cerevisiae AD/CaCDR1, flow cytometry, cherry pick 1, singleplex. shares compounds with Efflux pump inh. Nile Red efflux. inhibition, % at 10 µM. 1,700 compounds, 1% hits. AID 588522, 2011;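 active means inhibition above the screen-wide mean plus twice its standard deviation, cut at about 32% in these data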
Starred values were filed as active, the others as inactive; i = inactive; ? = inconclusive; . = no result given; + = active, no number. This is a sample that favours compounds with a hit; in the whole collection about 1% have one here.

SMILES	HSV augment	H9c2 TAG inh	GC-A act	Bfl-1 A1 inh	Efflux pump inh	GC-B act	Yeast cmpd fluor	Mdr1 pump inh	CaCdr2 efflux inh	Cdr1 pump inh
CC1CCc2c(sc3nc(C(C)(C)C)nc(N4CCN(C(=O)CCl)CC4)c23)C1 (centres undefined)	.	91*	-6	?	0.6*	-4	111	0	121	0
COc1ccc(C2NN=C(c3c[nH]c4ccccc34)C2O)cc1 (centres undefined)	.	.	1	-1	-1	-2	.	.	.	.
CCOc1cc(/C=C2\SC(=Nc3ccccc3)N(c3ccccc3)C2=O)ccc1OCC(=O)O	i	.	2	0	6.4*	2	99	0	89	0
COc1nc(OC)nc(N2CCC(C(=O)N(C)Cc3ccco3)CC2)n1	.	.	-3	.	.	0	.	.	.	.
CCCOC(=O)c1ccc(Oc2c(-c3ccc(OCC)cc3O)n[nH]c2C)cc1	i	.	-3	0	0	6	.	.	.	.
CN(Cc1ccccc1)C(=O)OCc1cn(Cc2cccc(C(F)(F)F)c2)nn1	.	.	-5	.	.	4	.	.	.	.
CCN1/C(=C/c2ccc3cccc(C)c3[n+]2CC)Sc2ccccc21	.	.	-1	0	2.4*	6	+	5	138	1
COc1ccccc1-c1cc(C(F)(F)F)nc(S(=O)(=O)CCCC(=O)O)n1	i	.	32	0	0	5	.	.	.	.
CN(CCC#N)C(=O)COC(=O)c1ccc2c(c1)C(=O)N(C1CCCCC1)C2=O	.	0	3	2	6.2*	-3	106	0	106	0
Cc1cccc(NC(=S)N(CCN(C)C)Cc2cccs2)c1	i	-1	-3	2	1.0*	-6	89	0	96	0
Cc1ccc(-c2nnc(Nc3ccc4c(c3)OCO4)c3ccccc23)cc1S(=O)(=O)NCCO	i	.	9	-1	13*	8	106	0	107	0
CCN(C(=O)COC(=O)c1cc(S(=O)(=O)N2CCOCC2)c(Cl)cc1Cl)C1CCS(=O)(=O)C1 (centres undefined)	i	.	0	0	0.9*	2	108	0	87	0
CCCCn1c(N)c(N(CC(C)C)C(=O)CN2C(=O)NC3(CC(C)CC(C)(C)C3)C2=O)c(=O)[nH]c1=O (centres undefined)	.	27	3	0	0.9*	3	98	0	102	0
O=S(=O)(NC(=S)c1ccccc1)c1ccccc1	.	-3	5	0	0	6	.	.	.	.
CC(=O)N1CCN(S(=O)(=O)c2ccc3c(c2)oc(=O)n3C)CC1	.	.	0	.	.	5	.	.	.	.
COc1ccc2nc(NC(=O)C3CCCN(S(=O)(=O)c4c(C)noc4C)C3)sc2c1 (centres undefined)	i	46	16	0	0	-6	.	.	.	.
COc1ccc(NC(=S)Nc2ccccc2)c(OC)c1	i	-23	-3	-1	1.1*	10	107	0	104	0
O=C(Cc1ccccc1Cl)c1ccccc1	.	-8	1	.	.	1	.	.	.	.
Cc1cc(NC(=O)CCC(=O)N(Cc2ccco2)C(C(=O)NC2CCCCC2)c2ccccc2)no1 (centres undefined)	i	.	0	0	0	-7	104	0	119	0
CCOC(=O)c1cnc2ccc(C(=O)OC)cc2c1NCCc1ccc(OC)c(OC)c1	i	.	28	0	0	36*	.	.	.	.
O=C1C(Cc2ccccc2)Nc2ncnc(N3CCN(c4ccccc4)CC3)c2N1Cc1ccccc1 (centres undefined)	.	27	-2	0	0	-1	105	0	87	0
N/C(=N\OC(=O)Cc1ccccc1)c1ccccc1Cl	i	-8	4	-1	0	9	91	0	105	0
COc1cc(/C=C2\SC(=S)N(Nc3ccccc3)C2=O)ccc1O	?	.	1	-2	0	-7	.	.	.	.
COc1ccc(-c2cc(C(=O)NCCN3CCOCC3)c3ccccc3n2)cc1	i	17	2	1	0	4	108	0	106	0
Cc1cc(C)cc(-n2ncc3c2CCCC3NC(=O)c2cc(C)[nH]n2)c1 (centres undefined)	.	0	-3	-1	0	-4	106	0	98	0
SMILES	HSV augment	H9c2 TAG inh	GC-A act	Bfl-1 A1 inh	Efflux pump inh	GC-B act	Yeast cmpd fluor	Mdr1 pump inh	CaCdr2 efflux inh	Cdr1 pump inh
COc1ccccc1C(=O)Nc1nnc(SCC(=O)Nc2ccc3c(c2)oc2ccccc23)s1	i	.	3	-6	0	-3	.	.	.	.
COc1ccc(C2c3ccc4ccccc4c3Oc3ncn(CCN4CCOCC4)c(=N)c32)cc1 (centres undefined)	i	.	-1	-1	1.0*	1	108	0	112	0
CCOC(=O)c1cnc(SC)nc1Oc1cccc(NS(=O)(=O)c2ccc(Cl)cc2)c1	i	-26	-4	0	0	-1	.	.	.	.
Cc1cc(C2CC(=O)Nc3ccccc3S2)c(C)s1 (centres undefined)	i	2	-2	0	0	0	97	0	106	0
O=C(Cc1ccc(Cl)cc1)c1c[nH]c(C(=O)NCCCn2ccnc2)c1	i	-11	-1	0	0.6*	-2	99	0	85	0
COc1ccc(S[C@]2(C(=O)N(C)C)CC(=O)N(C(=O)/C=C/c3ccccc3)[C@@H]2c2ccc(OC)cc2)cc1	.	.	1	.	.	7	.	.	.	.
COCCNC(=O)/C(C#N)=C/C(C)=C/c1ccccc1	i	.	0	0	17*	-2	99	0	102	0
CC(C)Cn1nc(C(=O)Nc2nnc(C3CC3)s2)c2ccccc2c1=O	.	-13	-5	0	0.9*	4	113	0	116	0

Source: PubChem
